# Reference: PubChem BioAssay
# Inconclusive results are not listed. Calls of active or inactive are those of the source.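 Rule for the calls, unless noted: active = efflux inhibition above 0.42, the validation set average plus 4 SD; inconclusive = no clear call, values can overlap the other calls; inactive = the rest.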
# What was measured:
# [1] = rapamycin-like changes in RPL19A-GFP expression – cell-based, S. cerevisiae, multiplex flow cytometry, primary screen (AID 1862; in the data active = percent of DMSO control GFP below about 86%;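 note: lower values mimic rapamycin by blocking the RPL19A rise seen in DMSO cells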); conditions: S. cerevisiae RPL19A-GFP strain, flow cytometry fluorescence, 3 h; at 10 µM; stronger effect = lower value
# [2] = TOR pathway GLN3 branch reporter MEP2-GFP changes – S. cerevisiae, multiplex flow cytometry, primary screen (AID 1867;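 active = GFP response, as percent of the DMSO control, above the screen-wide mean plus 3 SD, about 139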;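 note: median GFP channel fluorescence of barcode-gated MEP2-GFP cells measured by flow cytometry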); conditions: S. cerevisiae MEP2-GFP strain, 3 h, at 10 µM, stronger effect = higher value, 100% means same as DMSO wells
# [3] = TOR pathway RTG branch CIT2 reporter changes – S. cerevisiae, GFP fusion, multiplex flow cytometry, primary screen (AID 1870;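 active = percent response above a set limit, the screen-wide mean plus 3 SD, cut at about 130% in these data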;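 note: barcoded CIT2-GFP strain pooled with four other GFP strains with rapamycin as positive control; median GFP fluorescence per well over plate mean of DMSO wells so 100% = DMSO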); conditions: S. cerevisiae CIT2-GFP expression, 3 h, at 10 µM, stronger effect = higher value
# [4] = TOR pathway LAP4-GFP level changes – S. cerevisiae, multiplex flow cytometry, primary screen (AID 1873;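 active = GFP signal, as percent of the solvent control, above the screen mean plus 3 SD, about 149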); conditions: S. cerevisiae LAP4-GFP expression, 3 h, at 10 µM, stronger effect = higher value
# [5] = yeast AGP1-GFP level changes, GLN3 branch – cell-based, multiplex flow cytometry, S. cerevisiae, primary screen (AID 1887;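 active = GFP signal above the screen-wide mean plus 3 SD, that is over about 124.5% of the solvent control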;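 note: AGP1-GFP fusion strain of S. cerevisiae within a five-strain barcoded multiplex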); conditions: 3 h, at 10 µM, stronger effect = higher value
# [6] = reduced mouse 2C T cell binding to pMHC/ICAM-1 vesicles – MLPCN validation set, flow cytometry, LFA-1/ICAM-1 modulator project, pilot screen (AID 2523;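 active = response below a set limit, under 55% cells CD8-positive and vesicle-bound, and CD8 cells' 90th-percentile brightness under 279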;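 for vesicle binding response: mean PE anti-B7-1 fluorescence of CD8+ cells relative to row control; 100% = QL9-loaded vesicles with DMSO vehicle in the same plate row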); conditions: 2C mouse CD8+ T cells, at 7 µM, stronger effect = lower value; double positive events: measured here: CD8+/vesicle+ event percentage
# [7] = molecular target: Integrin beta-1 (Homo sapiens) + Integrin alpha-4 (Homo sapiens) (UniProt P13612+P05556); assay: alpha4beta1 integrin LIBS antibody binding reduction – U937 cells, HUTS-21 mAb, flow cytometry, validation set, VLA-4 allosteric modulator project, pilot screen (AID 2674;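 active = inhibition above 50%, about 3 SD of the validation set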;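 note: antibody binding induced by the VLA-4 ligand LDV present at three times its Kd; 0% = LDV ligand with antibody and no compound and 100% = antibody without LDV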); conditions: HUTS-21 LIBS mAb binding, at 6.7 µM, stronger effect = higher value, binding induced by LDV ligand
# Chain of Integrin beta-1 (Homo sapiens) + Integrin alpha-4 (Homo sapiens) (P05556 whole entry, looked up): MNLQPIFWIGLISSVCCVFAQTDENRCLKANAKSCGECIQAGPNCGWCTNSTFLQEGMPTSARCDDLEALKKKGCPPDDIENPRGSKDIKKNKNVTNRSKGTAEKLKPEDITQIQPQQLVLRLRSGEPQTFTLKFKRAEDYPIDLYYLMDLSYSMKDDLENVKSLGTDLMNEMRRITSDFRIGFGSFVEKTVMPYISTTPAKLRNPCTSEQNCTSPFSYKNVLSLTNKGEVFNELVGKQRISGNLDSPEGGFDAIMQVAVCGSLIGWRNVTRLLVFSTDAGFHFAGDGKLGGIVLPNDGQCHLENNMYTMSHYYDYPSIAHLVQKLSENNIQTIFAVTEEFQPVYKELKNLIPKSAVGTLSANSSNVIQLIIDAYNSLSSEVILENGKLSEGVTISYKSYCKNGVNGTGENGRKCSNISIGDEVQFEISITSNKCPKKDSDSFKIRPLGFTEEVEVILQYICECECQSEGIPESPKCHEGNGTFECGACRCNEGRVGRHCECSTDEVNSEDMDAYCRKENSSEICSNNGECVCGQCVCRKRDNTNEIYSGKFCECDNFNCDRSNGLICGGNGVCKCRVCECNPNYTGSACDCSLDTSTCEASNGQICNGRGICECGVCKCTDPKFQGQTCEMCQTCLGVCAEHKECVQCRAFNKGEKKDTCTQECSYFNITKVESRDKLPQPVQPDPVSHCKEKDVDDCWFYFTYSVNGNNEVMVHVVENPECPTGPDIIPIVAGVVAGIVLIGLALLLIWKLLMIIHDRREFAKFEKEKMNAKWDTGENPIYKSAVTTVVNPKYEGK
# Chain of Integrin beta-1 (Homo sapiens) + Integrin alpha-4 (Homo sapiens) (P13612 whole entry, looked up): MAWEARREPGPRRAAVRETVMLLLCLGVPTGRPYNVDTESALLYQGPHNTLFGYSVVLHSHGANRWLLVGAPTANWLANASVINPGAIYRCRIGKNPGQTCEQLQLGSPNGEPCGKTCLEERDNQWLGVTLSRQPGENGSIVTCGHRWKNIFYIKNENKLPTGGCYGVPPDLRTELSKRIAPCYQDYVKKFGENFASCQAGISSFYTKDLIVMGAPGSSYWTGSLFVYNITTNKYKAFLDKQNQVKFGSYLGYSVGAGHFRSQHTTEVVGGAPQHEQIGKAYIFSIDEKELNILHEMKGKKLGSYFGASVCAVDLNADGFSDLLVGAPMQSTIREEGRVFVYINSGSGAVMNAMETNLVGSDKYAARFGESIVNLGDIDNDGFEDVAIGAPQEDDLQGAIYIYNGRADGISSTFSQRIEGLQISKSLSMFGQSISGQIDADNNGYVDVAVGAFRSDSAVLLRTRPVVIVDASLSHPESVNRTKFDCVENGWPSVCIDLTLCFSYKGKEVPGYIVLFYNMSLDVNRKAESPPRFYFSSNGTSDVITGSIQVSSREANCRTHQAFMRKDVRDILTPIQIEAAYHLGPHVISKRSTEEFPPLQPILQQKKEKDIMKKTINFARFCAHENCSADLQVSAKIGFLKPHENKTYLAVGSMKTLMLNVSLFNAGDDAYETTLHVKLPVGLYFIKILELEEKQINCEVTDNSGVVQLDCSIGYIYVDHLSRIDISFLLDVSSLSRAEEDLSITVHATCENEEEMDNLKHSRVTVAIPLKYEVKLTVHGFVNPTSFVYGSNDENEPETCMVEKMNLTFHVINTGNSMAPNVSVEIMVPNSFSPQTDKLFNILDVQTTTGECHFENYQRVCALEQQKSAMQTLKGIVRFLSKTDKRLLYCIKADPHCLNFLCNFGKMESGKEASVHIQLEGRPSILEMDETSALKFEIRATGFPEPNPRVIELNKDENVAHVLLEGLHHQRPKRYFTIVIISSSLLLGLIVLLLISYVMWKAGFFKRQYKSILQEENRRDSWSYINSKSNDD
# [8] = calorie-restriction mimetic ROS inhibitors, yeast – validation compound set, pilot screen (AID 2706;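 active = superoxide response below 65% of plate, a cut near 3 SD across the whole screen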;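 note: yeast exposed to compound for one week at 30 degrees C before staining; 100% = mean of all compound wells on the same plate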); conditions: S. cerevisiae aging, superoxide DHE fluorescence; at 10 µM; stronger effect = lower value
# [9] = molecular target: Beta-adrenergic receptor kinase 1 (Homo sapiens) (UniProt P25098); assay: GRK2 binders displacing RNA aptamer, biochemical, validation, human GRK2, bead flow cytometry (AID 488806;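 active = aptamer binding inhibition above 30%, about 3 SD of noise from non-fluorescent compounds; inactive = inhibition at or below 30%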); conditions: bead-bound GRK2, FAM-aptamer displacement, at 10 µM, stronger effect = higher value
# Chain of Beta-adrenergic receptor kinase 1 (Homo sapiens) (P25098 whole entry, looked up): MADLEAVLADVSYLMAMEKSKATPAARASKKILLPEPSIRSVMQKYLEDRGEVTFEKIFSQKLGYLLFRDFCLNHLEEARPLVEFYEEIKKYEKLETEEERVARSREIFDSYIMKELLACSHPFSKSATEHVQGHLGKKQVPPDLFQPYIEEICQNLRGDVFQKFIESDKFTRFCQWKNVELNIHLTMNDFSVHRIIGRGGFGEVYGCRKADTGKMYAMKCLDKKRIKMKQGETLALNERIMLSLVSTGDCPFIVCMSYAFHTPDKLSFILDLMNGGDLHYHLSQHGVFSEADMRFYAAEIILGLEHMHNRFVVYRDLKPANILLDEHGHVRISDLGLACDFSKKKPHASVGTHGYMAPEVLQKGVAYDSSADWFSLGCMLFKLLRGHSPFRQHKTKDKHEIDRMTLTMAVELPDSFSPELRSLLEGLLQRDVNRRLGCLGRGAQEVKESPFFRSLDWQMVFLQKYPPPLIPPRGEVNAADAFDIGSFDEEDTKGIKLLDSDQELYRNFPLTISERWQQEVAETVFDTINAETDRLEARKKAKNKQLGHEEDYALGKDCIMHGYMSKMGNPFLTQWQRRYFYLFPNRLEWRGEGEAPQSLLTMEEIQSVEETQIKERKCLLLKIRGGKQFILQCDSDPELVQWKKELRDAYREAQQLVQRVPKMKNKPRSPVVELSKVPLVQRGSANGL
# [10] = molecular target: Beta-2 adrenergic receptor (Homo sapiens) (UniProt P07550); assay: agonist-induced loss of surface beta2AR – cell-based, FAP fluorogen, flow cytometry, validation set, pilot screen (AID 504459;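 active = percent response above 42, roughly 3 SD of non-fluorescent test compounds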;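 note: agonist-driven loss of surface beta2AR via internalization measured by FAP dye flow cytometry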); conditions: Am2.2-beta2AR cells, at 10 µM, stronger effect = higher value
# Chain of Beta-2 adrenergic receptor (Homo sapiens) (P07550 whole entry, looked up): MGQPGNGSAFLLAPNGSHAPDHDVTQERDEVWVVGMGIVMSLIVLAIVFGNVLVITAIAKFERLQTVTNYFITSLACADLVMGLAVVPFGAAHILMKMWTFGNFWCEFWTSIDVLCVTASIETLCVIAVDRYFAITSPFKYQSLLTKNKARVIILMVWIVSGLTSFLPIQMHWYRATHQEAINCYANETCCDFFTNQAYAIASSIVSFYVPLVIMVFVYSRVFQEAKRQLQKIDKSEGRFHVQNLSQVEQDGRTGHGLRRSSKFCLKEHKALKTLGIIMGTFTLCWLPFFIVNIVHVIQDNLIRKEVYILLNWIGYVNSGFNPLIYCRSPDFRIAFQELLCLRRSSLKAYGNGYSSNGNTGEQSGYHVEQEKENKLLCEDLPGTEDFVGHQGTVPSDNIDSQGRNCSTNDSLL
# [11] = molecular target: AP-2 complex subunit beta (Homo sapiens) (UniProt P63010); assay: beta-arrestin/AP2 interaction blockers – biochemical, validation set, GST-AP2 beads, flow cytometry, pilot screen (AID 504541;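 active = inhibition above 54%, about 3 SD of non-fluorescent compounds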;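 note: AP2 carries R879A mutation and is captured from E. coli lysate; bead-bound FITC arrestin peptide fluorescence measuring arrestin peptide binding to AP2; 0% = DMSO wells and 100% = excess unlabeled arrestin peptide control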); conditions: FITC arrestin peptide, at 10 µM, stronger effect = higher value, AP2 beta2 appendage fragment, R879A mutant
# Chain of AP-2 complex subunit beta (Homo sapiens) (P63010 whole entry, looked up, the tested form may be a part, one chain of several): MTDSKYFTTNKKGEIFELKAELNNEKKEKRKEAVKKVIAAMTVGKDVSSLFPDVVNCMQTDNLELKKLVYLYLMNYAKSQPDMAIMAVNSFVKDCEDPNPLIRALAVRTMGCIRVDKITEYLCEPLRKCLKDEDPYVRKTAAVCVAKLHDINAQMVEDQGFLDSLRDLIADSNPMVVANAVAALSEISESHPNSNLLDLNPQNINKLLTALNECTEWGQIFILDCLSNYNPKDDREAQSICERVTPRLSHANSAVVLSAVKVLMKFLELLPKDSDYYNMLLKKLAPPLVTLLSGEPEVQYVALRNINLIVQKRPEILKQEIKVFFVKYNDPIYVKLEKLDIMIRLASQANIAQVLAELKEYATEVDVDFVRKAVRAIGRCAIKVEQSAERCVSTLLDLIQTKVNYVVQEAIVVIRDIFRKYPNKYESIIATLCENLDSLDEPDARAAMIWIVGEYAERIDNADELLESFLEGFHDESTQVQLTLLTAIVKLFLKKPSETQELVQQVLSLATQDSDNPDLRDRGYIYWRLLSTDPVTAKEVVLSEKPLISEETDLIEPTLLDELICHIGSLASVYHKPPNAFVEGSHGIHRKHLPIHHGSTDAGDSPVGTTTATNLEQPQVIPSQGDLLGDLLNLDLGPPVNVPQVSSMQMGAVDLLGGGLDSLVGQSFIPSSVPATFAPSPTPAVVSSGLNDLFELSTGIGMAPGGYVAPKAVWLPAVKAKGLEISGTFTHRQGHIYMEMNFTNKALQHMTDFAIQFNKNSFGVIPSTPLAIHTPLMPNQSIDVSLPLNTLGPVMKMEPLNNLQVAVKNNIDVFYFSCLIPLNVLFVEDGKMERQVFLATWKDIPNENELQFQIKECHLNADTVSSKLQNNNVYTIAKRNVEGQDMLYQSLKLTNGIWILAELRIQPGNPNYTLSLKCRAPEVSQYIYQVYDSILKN
# [12] = cytosolic pH regulators acting via V-ATPase – S. cerevisiae, pHLuorin, HTS validation (AID 504600; in the data active = response above about 15%;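 note: plate controls were DMSO for no effect and reference compound for full effect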); conditions: V-ATPase proton transport, at 10 µM, stronger effect = higher value
# [13] = tested on: anti-desmoglein-3 scFv antibody binding to human DSG3; assay: blockers of pathogenic pemphigus antibody–desmoglein-3 binding – biochemical, validation compound set, bead-based, flow cytometry, pilot screen (AID 588368;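 active = binding below the plate cutoff, the plate median minus 3 SD, with a reading above zero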;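 note: signal is the median channel fluorescence of bead-bound GFP antibody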); conditions: Protein G beads, DSG3-Fc, scFv-GFP binding, at 10 µM, stronger effect = lower value
# [14] = Nile Red efflux blockade in pump-expressing yeast – validation compound set, multiplex, phenotypic, pilot screen (AID 588506);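 note: Nile Red retained in cells so higher fluorescence means more efflux inhibition; 0 = negative control wells and 1 = enniatin B 25 µM full block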; conditions: S. cerevisiae pump-expressing triplex, Nile Red efflux flow cytometry; at 10 µM; stronger effect = higher value; the pumps come from Candida albicans
# [15] = molecular target: ATP-binding cassette sub-family B member 6 (Homo sapiens) (UniProt Q9NP58); assay: blockers of ABCB6-driven porphyrin uptake – K562-ABCB6 cells, flow cytometry, validation set, pilot screen (AID 588550;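 active = inhibition above the screen-wide mean plus 3 SD, about 51%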;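 note: 0% = DMSO wells and 100% = benzethonium chloride 70 µM positive control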); conditions: K562-ABCB6 porphyrin accumulation, 1 h, at 10 µM, stronger effect = higher value
# Chain of ATP-binding cassette sub-family B member 6 (Homo sapiens) (Q9NP58 whole entry, looked up): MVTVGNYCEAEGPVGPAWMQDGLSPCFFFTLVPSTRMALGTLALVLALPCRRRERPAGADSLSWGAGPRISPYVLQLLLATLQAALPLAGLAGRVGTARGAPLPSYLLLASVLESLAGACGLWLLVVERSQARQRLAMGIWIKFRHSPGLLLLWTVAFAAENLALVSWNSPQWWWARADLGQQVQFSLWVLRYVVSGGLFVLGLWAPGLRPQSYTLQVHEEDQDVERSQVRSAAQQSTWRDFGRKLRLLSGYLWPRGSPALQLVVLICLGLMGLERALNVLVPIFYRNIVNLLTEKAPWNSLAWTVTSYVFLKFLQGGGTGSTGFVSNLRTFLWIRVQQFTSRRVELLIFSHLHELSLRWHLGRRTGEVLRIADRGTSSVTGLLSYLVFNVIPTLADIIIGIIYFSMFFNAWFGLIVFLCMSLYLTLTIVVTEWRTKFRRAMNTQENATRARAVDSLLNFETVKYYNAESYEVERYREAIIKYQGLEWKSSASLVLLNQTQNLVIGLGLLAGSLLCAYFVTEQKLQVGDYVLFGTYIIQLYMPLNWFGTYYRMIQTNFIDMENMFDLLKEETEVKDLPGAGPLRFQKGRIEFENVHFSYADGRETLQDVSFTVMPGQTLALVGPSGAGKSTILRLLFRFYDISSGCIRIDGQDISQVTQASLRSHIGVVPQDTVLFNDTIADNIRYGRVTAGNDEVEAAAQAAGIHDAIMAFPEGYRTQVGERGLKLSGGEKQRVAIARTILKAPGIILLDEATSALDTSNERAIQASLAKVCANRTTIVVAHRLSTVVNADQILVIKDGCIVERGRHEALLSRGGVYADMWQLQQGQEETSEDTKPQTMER
# [16] = AML differentiation inducers, ER-HoxA9 marrow cells – cell-based, GFP/MAC1 double positive, flow cytometry, validation set, primary screen (AID 588685;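 active = differentiation response of at least 50%, scaled between solvent and reference control, from cells with both markers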;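 note: compound exposure lasts four days before antibody staining and flow analysis; 0% = DMSO wells and 100% = 5 µM fulvestrant positive control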); conditions: stronger effect = higher value, normalized: vehicle 0, fulvestrant 100
SMILES,percent of DMSO control GFP [1],GFP response vs DMSO [2],percent response of DMSO control [3],GFP response vs DMSO [4],"GFP response, % of DMSO [5]",double positive events [6],vesicle binding response [6],inhibition [7],superoxide response (% of plate) [8],aptamer binding inhibition [9],response [10],inhibition [11],response [12],binding (% of control) [13],efflux inhibition (fraction of control) [14],inhibition [15],differentiation response [16]
COc1ccc(CCn2c(C)nc3c(c(=O)c4ccccc4n3C)c2=O)cc1,98.6% (inactive),102% (inactive),103% (inactive),104% (inactive),116% (inactive),61.1%,155% (inactive),-8.78% (inactive),96.8% (inactive),5% (inactive),-29.5% (inactive),7.96% (inactive),7.85% (inactive),101% (inactive),0.21 (inactive),5% (inactive),16.7% (inactive)
C/C=C(/C(=C/C)c1ccc(O)cc1)c1ccc(O)cc1,90.4% (inactive),135% (inactive),95.2% (inactive),81.4% (inactive),87.7% (inactive),63.9%,170% (inactive),8.4% (inactive),91.4% (inactive),2% (inactive),-4.98% (inactive),13.1% (inactive),-1.75% (inactive),101% (inactive),0.48 (active),4% (inactive),-7.37% (inactive)
NNC(=O)c1cc(O)c(O)c(O)c1,105% (inactive),88.8% (inactive),114% (inactive),96% (inactive),106% (inactive),59%,149% (inactive),-1.49% (inactive),93.7% (inactive),4% (inactive),-4.68% (inactive),12% (inactive),1.02% (inactive),91.2% (inactive),-0.1 (inactive),5% (inactive),-2.69% (inactive)
O=C(OCC1CCCN2CCCCC12)c1ccc2c(c1)OCO2 (stereo not drawn),93.7% (inactive),112% (inactive),104% (inactive),75.9% (inactive),95.9% (inactive),63.4%,208% (inactive),13.2% (inactive),99.6% (inactive),5% (inactive),-1.89% (inactive),-5.07% (inactive),12% (inactive),104% (inactive),-0.38 (inactive),15% (inactive),0% (inactive)
CCCC(=O)Nc1ccccc1NC(C)=O,101% (inactive),102% (inactive),108% (inactive),99.1% (inactive),104% (inactive),65.9%,170% (inactive),-9.13% (inactive),111% (inactive),1% (inactive),5.03% (inactive),-1.46% (inactive),0.04% (inactive),95.1% (inactive),1.13 (active),0% (inactive),-1.65% (inactive)
C[C@H]1O[C@@H](O[C@H]2[C@@H](O)C[C@H](O[C@H]3[C@@H](O)C[C@H](O[C@H]4CC[C@@]5(C)[C@H](CC[C@@H]6[C@@H]5C[C@@H](O)[C@]5(C)[C@@H](C7=CC(=O)OC7)CC[C@]65O)C4)O[C@@H]3C)O[C@@H]2C)C[C@H](O)[C@@H]1O,100% (inactive),105% (inactive),95.5% (inactive),93.7% (inactive),93.7% (inactive),62.7%,151% (inactive),11% (inactive),90.7% (inactive),-2% (inactive),12.4% (inactive),-11.4% (inactive),1.64% (inactive),103% (inactive),-0.07 (inactive),-10% (inactive),5.67% (inactive)
O=C(O)c1ccc(-c2ccc(O)c(F)c2)cc1,105% (inactive),105% (inactive),111% (inactive),98% (inactive),102% (inactive),60%,4700% (inactive),-1.49% (inactive),96.3% (inactive),-2% (inactive),-5.66% (inactive),-6.99% (inactive),3.09% (inactive),97.9% (inactive),-0.17 (inactive),-1% (inactive),-6.6% (inactive)
CC(=O)OCC(=O)[C@@]1(O)[C@H](C)C[C@H]2[C@@H]3CCC4=CC(=O)C=C[C@]4(C)[C@@]3(F)[C@@H](O)C[C@@]21C,97.2% (inactive),119% (inactive),107% (inactive),80.9% (inactive),91.7% (inactive),59.3%,192% (inactive),12.3% (inactive),108% (inactive),-2% (inactive),-2.19% (inactive),-11.7% (inactive),2.51% (inactive),99.4% (inactive),-0.35 (inactive),9% (inactive),-3.28% (inactive)
COc1cc2c(cc1NCc1ccc3c(c1)OCO3)oc1ccccc12,99.6% (inactive),133% (inactive),112% (inactive),88% (inactive),89.4% (inactive),64%,167% (inactive),1.61% (inactive),99.1% (inactive),0% (inactive),4.3% (inactive),47.4% (inactive),8.06% (inactive),103% (inactive),0.37 (inactive),0% (inactive),8.19% (inactive)
CCCCCC(O)c1cccc(OCc2ccc3ccccc3n2)c1 (stereo not drawn),101% (inactive),97.6% (inactive),99% (inactive),130% (inactive),109% (inactive),65.2%,227% (inactive),22.7% (inactive),110% (inactive),2% (inactive),-42.6% (inactive),6.94% (inactive),1.82% (inactive),92.4% (inactive),0.04 (inactive),5% (inactive),-8.93% (inactive)
Cc1ccccc1-c1nn(-c2ccc(F)cc2F)cc1CNCCN(C)C,106% (inactive),103% (inactive),116% (inactive),98.6% (inactive),102% (inactive),62%,51.7% (inactive),13% (inactive),90.2% (inactive),-11% (inactive),-7.22% (inactive),-6% (inactive),3.34% (inactive),103% (inactive),-0.07 (inactive),-15% (inactive),-5.62% (inactive)
Nc1ccn([C@@H]2O[C@H](CO)[C@@H](O)[C@@H]2O)c(=O)n1,101% (inactive),106% (inactive),109% (inactive),114% (inactive),111% (inactive),64.5%,201% (inactive),8.29% (inactive),108% (inactive),0% (inactive),-9.36% (inactive),10.5% (inactive),-2.75% (inactive),99.4% (inactive),-0.08 (inactive),-10% (inactive),-11.9% (inactive)
CC(=O)Oc1c2occc2cc2ccc(=O)oc12,98.4% (inactive),103% (inactive),87.2% (inactive),114% (inactive),98.9% (inactive),57.9%,140% (inactive),-11.3% (inactive),101% (inactive),3% (inactive),9.55% (inactive),7.26% (inactive),-2.03% (inactive),101% (inactive),0.51 (active),8% (inactive),10.4% (inactive)
COc1cc(-c2nnc(-c3cccs3)o2)cc(OC)c1OC,102% (inactive),106% (inactive),99.7% (inactive),103% (inactive),86.3% (inactive),61.1%,98.4% (inactive),-1.09% (inactive),99.2% (inactive),3% (inactive),-28% (inactive),5.76% (inactive),33.5% (active),101% (inactive),0.15 (inactive),29% (inactive),-1.65% (inactive)
COc1ccc(C2c3c(n[nH]c3C)CC(C)(O)C2C(C)=O)cc1OC (stereo not drawn),87.3% (inactive),129% (inactive),97.9% (inactive),76.5% (inactive),90.3% (inactive),67.8%,58.4% (inactive),10.3% (inactive),106% (inactive),4% (inactive),-2.94% (inactive),-0.31% (inactive),0.84% (inactive),103% (inactive),-0.13 (inactive),7% (inactive),13.1% (inactive)
Cc1ccc(S(=O)(=O)NC(C(=O)Oc2ccc3c(C(F)(F)F)cc(=O)oc3c2)c2ccccc2)cc1 (stereo not drawn),98.1% (inactive),102% (inactive),100% (inactive),115% (inactive),107% (inactive),62.2%,183% (inactive),-6.23% (inactive),106% (inactive),-1% (inactive),5.6% (inactive),59.2% (active),-16.5% (inactive),92.6% (inactive),0.12 (inactive),-3% (inactive),0.92% (inactive)
O=C(O)CCCCCN1C(=O)C(=O)/C(=C(/O)c2ccccc2)C1c1ccccc1 (stereo not drawn),99.5% (inactive),97.4% (inactive),98.6% (inactive),119% (inactive),102% (inactive),63.1%,212% (inactive),-5.89% (inactive),103% (inactive),7% (inactive),-2.6% (inactive),-10.9% (inactive),-1.69% (inactive),98% (inactive),-0.06 (inactive),7% (inactive),7.2% (inactive)
CC12CC(c3ccccc3O1)C(C(=O)N1CCOCC1)C(=O)N2 (stereo not drawn),100% (inactive),103% (inactive),101% (inactive),85.2% (inactive),101% (inactive),60.3%,53.4% (inactive),2.55% (inactive),107% (inactive),6% (inactive),6.73% (inactive),-22.1% (inactive),0.44% (inactive),103% (inactive),-0.34 (inactive),8% (inactive),-1.88% (inactive)
S=C(NCc1ccccc1)NCc1cccc(CNC(=S)NCc2ccccc2)c1,105% (inactive),98.6% (inactive),93.8% (inactive),108% (inactive),120% (inactive),62.4%,205% (inactive),9.1% (inactive),81.9% (inactive),-2% (inactive),-21.3% (inactive),2.64% (inactive),-2.61% (inactive),100% (inactive),0.33 (inactive),2% (inactive),1.91% (inactive)
